About 8,800 targets were measured; listed, in parts, are those with a hit and a random draw of the rest. About 0.5% of all pairs of compound and target were hits. A number with no mark means an inactive call.
What was measured:
Experiment in all cases: log2 fold change, soluble protein after heating vs DMSO (PISA); higher = thermal stabilisation; K562 lysate, 10 uM; active = over 0.2 and 3.5 SD of the protein, either way, in both replicates (recomputed)
erlotinib = compound: C#Cc1cccc(Nc2ncnc3cc(OCCOC)c(OCCOC)cc23)c1 [erlotinib]
Procedure, shortened: (§1)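 Log-two fold change in thermal stability relative to solvent controls is reported from duplicates. For each sample, crude K562 extract from dounce-homogenised pellets in PBS pH 7.4 with 1 mM MgCl2, at 1 mg/mL protein, was treated with 10 μM compound for 30 min. Aliquots heated for 3 min across 48°C-58°C were pooled, brought to 0.5% NP-40 at 4°C and cleared at 21,000xg for 90 min. The supernatant was quantified by TMTpro 16plex LC-MS/MS with channel sums equalised.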

[1] = compound: C/C(=N\NC(=O)C1=CC(=CC=C1)S(=O)(=O)N2CCOCC2)/C3=C(C=CC(=C3)Cl)O
Procedure, shortened: as §1

[2] = compound: C1=CC(=CC=C1C2=NC3=C(N2)C=C(C=C3)C(=O)N)OC4=CC=C(C=C4)Cl
Procedure, shortened: as §1

[3] = compound: C1=CC2=C(C=CC(=C2)/C=C\3/C(=O)NC(=NCC4=CC=CS4)S3)N=C1
Procedure, shortened: as §1

[4] = compound: C1=CC2=NC=CN=C2C=C1/C=C/3\C(=O)NC(=O)S3
Procedure, shortened: as §1

[5] = compound: C1=CC=C(C=C1)C2=NC(=C(N2)C3=CC=NC=C3)C4=CC(=C(C=C4)Cl)O
Procedure, shortened: as §1

[6] = compound: C1=CC=C2C(=C1)C3=NNC4=CC=CC(=C43)C2=O
Procedure, shortened: as §1

[7] = compound: C1CCN(C1)C(=O)NC2=CC=CC(=C2)NC3=NC=C(C(=N3)NCCC4=CN=CN4)Br
Procedure, shortened: as §1

[8] = compound: C1CN(CCC1(CC2=CC=C(C=C2)Cl)N)C3=NC=NC4=C3C=CN4
Procedure, shortened: as §1

IRAK-1-4 Inhibitor I = compound: C1COCCN1CCN2C3=CC=CC=C3N=C2NC(=O)C4=CC(=CC=C4)[N+](=O)[O-] [IRAK-1-4 Inhibitor I]
Procedure, shortened: as §1

UniProt Q6PJG6, sequence (Q6PJG6 whole entry, looked up): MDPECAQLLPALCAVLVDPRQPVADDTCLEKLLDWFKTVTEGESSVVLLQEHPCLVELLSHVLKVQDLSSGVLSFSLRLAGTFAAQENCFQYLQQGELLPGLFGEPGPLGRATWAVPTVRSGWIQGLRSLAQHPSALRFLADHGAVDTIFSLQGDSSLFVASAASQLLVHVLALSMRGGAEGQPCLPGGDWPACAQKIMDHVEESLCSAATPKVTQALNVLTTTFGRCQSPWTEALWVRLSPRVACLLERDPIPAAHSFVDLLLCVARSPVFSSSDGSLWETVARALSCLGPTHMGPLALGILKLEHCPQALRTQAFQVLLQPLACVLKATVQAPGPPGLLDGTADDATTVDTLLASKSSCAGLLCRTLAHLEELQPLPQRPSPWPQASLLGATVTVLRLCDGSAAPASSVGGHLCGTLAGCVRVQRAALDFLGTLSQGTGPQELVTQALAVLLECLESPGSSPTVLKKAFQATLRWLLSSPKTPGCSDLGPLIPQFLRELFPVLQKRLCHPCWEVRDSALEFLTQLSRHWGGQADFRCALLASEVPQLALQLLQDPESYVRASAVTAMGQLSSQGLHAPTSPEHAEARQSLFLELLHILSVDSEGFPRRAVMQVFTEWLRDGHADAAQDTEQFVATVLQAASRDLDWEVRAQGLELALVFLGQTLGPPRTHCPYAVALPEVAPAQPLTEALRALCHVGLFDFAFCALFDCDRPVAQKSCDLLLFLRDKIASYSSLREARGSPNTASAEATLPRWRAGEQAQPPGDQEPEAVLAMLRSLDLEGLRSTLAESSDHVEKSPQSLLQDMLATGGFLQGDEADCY
UniProt O43861, sequence (O43861 whole entry, looked up): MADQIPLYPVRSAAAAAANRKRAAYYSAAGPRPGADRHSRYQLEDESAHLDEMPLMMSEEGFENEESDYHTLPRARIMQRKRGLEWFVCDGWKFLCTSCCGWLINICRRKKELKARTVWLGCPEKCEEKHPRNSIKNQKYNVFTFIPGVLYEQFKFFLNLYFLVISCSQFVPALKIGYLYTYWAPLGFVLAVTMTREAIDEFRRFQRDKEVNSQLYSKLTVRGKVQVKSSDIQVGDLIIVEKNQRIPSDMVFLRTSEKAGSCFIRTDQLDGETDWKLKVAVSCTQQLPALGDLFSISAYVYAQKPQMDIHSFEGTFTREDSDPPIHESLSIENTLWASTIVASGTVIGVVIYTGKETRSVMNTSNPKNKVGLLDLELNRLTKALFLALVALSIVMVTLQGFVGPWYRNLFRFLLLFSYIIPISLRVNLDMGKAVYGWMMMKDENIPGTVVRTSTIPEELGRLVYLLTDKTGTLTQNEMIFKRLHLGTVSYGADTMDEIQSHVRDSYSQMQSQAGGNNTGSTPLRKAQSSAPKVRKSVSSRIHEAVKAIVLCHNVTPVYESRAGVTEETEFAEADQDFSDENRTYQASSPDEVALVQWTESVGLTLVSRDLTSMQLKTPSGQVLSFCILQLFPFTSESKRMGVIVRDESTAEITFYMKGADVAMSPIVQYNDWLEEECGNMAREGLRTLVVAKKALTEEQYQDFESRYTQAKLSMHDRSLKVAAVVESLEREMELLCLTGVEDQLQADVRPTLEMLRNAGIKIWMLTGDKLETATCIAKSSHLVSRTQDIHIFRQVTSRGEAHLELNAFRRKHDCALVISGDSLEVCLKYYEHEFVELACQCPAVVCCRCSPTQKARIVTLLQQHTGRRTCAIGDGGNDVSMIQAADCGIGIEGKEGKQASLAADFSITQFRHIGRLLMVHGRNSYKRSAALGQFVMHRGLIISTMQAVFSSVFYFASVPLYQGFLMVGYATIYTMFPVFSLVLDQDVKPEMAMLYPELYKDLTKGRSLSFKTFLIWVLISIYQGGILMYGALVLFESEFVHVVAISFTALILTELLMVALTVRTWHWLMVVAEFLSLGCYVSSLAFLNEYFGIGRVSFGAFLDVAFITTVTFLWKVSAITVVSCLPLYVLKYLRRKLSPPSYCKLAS
UniProt O75909, sequence (O75909 whole entry, looked up): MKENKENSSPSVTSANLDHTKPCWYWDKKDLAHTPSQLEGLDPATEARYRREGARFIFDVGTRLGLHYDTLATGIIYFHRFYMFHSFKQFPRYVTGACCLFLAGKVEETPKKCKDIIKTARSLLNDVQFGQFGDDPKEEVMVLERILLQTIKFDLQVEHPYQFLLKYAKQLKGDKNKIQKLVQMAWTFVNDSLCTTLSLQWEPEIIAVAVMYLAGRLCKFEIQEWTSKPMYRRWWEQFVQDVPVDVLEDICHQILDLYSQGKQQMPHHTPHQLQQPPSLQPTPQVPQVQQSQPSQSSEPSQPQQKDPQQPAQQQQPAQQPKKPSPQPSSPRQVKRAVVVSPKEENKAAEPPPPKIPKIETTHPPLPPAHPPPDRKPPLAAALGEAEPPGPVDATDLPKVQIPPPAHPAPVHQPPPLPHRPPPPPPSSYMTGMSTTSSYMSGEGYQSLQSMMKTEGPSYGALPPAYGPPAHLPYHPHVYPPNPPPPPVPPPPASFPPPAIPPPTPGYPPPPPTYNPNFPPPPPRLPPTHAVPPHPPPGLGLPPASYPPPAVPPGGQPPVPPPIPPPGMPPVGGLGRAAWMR
UniProt Q96RR4, sequence (Q96RR4 whole entry, looked up): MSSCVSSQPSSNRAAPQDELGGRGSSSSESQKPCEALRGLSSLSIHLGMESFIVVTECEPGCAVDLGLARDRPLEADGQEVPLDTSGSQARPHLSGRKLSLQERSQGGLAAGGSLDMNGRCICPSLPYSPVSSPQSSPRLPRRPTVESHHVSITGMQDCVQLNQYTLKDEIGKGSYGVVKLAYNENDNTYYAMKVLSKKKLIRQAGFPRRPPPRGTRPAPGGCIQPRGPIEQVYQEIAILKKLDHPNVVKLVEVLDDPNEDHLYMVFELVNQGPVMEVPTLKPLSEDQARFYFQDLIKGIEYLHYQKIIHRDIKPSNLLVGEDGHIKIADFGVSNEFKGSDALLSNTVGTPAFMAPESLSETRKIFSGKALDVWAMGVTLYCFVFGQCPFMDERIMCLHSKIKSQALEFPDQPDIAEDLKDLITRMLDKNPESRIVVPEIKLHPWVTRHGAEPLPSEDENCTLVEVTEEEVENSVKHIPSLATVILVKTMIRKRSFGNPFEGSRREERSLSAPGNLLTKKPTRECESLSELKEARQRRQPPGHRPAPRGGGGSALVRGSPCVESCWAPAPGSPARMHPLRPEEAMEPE
UniProt O43303, sequence (O43303 whole entry, looked up): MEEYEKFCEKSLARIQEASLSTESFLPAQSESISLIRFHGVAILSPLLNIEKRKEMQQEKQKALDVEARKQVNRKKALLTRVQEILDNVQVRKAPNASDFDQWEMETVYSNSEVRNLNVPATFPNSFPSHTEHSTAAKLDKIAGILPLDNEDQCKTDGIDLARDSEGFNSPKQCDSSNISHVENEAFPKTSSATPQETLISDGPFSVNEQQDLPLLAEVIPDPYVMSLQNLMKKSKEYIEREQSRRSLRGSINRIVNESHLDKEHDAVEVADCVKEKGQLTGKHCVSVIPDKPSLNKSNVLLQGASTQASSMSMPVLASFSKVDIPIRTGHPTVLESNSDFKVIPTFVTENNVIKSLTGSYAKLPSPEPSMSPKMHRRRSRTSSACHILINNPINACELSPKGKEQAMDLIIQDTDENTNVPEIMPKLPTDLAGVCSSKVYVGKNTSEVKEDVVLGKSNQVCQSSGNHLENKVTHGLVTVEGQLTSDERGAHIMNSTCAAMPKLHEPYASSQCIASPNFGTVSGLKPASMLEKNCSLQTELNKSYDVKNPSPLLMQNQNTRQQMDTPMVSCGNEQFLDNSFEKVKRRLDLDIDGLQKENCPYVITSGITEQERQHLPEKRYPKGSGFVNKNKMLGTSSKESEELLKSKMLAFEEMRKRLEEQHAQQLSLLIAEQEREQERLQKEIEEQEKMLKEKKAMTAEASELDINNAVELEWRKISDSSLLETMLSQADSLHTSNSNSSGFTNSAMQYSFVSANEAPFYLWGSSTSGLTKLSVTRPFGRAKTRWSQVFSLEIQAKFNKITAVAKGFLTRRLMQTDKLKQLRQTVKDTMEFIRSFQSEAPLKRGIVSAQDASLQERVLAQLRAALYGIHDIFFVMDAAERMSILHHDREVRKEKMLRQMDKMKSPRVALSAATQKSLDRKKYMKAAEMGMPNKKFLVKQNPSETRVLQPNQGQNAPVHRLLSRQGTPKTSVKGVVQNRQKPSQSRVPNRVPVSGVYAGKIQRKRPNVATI
UniProt P56945, sequence (P56945 whole entry, looked up): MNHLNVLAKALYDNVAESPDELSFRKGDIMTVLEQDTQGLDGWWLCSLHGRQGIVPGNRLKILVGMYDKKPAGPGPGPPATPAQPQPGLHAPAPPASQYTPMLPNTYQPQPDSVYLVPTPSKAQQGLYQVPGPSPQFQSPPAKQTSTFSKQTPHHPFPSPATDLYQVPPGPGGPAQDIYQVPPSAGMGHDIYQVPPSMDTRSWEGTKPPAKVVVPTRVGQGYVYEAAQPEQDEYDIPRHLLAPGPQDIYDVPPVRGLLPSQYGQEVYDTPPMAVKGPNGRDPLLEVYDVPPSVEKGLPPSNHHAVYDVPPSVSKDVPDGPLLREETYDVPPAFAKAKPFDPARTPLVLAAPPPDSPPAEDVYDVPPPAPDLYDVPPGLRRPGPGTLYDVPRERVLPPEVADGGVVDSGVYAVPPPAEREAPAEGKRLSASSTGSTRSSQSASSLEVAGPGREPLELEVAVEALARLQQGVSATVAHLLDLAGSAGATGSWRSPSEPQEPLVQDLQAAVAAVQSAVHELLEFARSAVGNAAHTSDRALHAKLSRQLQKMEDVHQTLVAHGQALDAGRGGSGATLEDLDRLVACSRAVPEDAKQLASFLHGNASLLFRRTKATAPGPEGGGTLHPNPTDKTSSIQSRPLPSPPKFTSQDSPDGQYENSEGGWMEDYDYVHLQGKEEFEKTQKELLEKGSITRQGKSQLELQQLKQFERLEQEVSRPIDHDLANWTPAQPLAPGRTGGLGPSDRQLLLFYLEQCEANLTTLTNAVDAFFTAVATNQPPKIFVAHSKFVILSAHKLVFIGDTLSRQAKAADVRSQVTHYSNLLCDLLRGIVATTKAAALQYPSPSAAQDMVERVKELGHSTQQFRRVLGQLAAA

Target	log2 fold change (erlotinib)	log2 fold change [1]	log2 fold change [2]	log2 fold change [3]	log2 fold change [4]	log2 fold change [5]	log2 fold change [6]	log2 fold change [7]	log2 fold change [8]	log2 fold change (IRAK-1-4 Inhibitor I)
CD63 (UniProt P08962)	-0.042	0.026	-0.031	0.047	0.057	-0.114	-0.038	0.018	-0.016	0.066
BCAR1 isoform 6 (UniProt P56945)	0.005	-0.043	0.052	0.048	-0.019	0.019	-0.063	0.041	0.021	-0.017
CAMKK2 (UniProt Q96RR4)	-0.033	-0.028	-0.045	-0.057	-0.014	0.005	0.002	0.135	0.033	-0.027
CHD4 isoform 2 (UniProt Q14839)	-0.02	0.009	0.007	0.004	-0.016	-0.004	-0.013	-0.013	0.031	-0.015
ATP5PF isoform 2 (UniProt P18859)	0.063	0.107	-0.021	0.011	0.017	0.05	-0.01	-0.003	0.09	-0.026
BPHL (UniProt Q86WA6)	-0.054	-0.445 (active)	0.033	0.089	-0.135	-0.071	0.118	-0.063	0.082	-0.033
BRAT1 (UniProt Q6PJG6)	0.05	-0.01	-0.052	0.006	0.026	0.03	-0.075	0.003	-0.013	-0.013
AVEN (UniProt Q9NQS1)	0.111	0.077	-0.205	-0.079	0.183	0.06	0.055	-0.023	-0.013	-0.096
CALB2 (UniProt P22676)	0.021	0.045	-0.04	-0.103	-0.077	0.02	0.043	0.056	0.065	0.08
BTAF1 (UniProt O14981)	0.044	-0.035	-0.01	-0.002	-0.003	0.002	0.002	-0.017	0.022	-0.034
C18orf25 isoform 2 (UniProt Q96B23)	0.031	0.098	-0.059	-0.002	0.185	0.055	-0.011	-0.01	-0.063	0.003
CDK5RAP2 (UniProt Q96SN8)	0.037	0.159	-0.021	-0.008	-0.09	-0.011	-0.025	-0.016	0.001	-0.026
ATP9B (UniProt O43861)	0.008	-0.057	0.034	0.175	-0.07	0.031	0.081	0.027	-0.103	-0.037
CCDC25 (UniProt Q86WR0)	-0.012	0.031	0.031	0.012	0.019	0.015	0.007	-0.006	0	-0.024
ATG4A (UniProt Q8WYN0)	0.031	-0.087	-0.055	-0.01	0.007	0.01	-0.023	-0.015	0.038	-0.001
CDK16 isoform 2 (UniProt Q00536)	-0.061	0.002	0.016	0	-0.005	-0.017	0.151	0.004	-0.007	0.03
CCDC51 (UniProt Q96ER9)	0.03	-0.08	-0.047	-0.024	-0.005	0.067	-0.07	0.005	0.029	-0.041
BCKDK (UniProt O14874)	-0.041	-0.168	-0.007	0.062	-0.007	-0.053	0.01	-0.041	0.045	-0.097
CCP110 (UniProt O43303)	0.081	-0.436 (active)	0.046	-0.022	0.03	-0.088	-0.047	-0.051	0.051	0.075
CDC40 (UniProt O60508)	-0.036	-0.004	-0.009	-0.037	0.015	-0.072	-0.059	-0.023	-0.035	0.117
CHCHD1 (UniProt Q96BP2)	-0.002	-0.7	0.029	-0.053	0.005	0.021	-0.002	0.04	0.043	0.068
BSDC1 (UniProt Q9NW68)	-0.002	0.01	-0.039	0.046	-0.025	-0.024	0.036	-0.029	0	0.059
ATP6V1B1 (UniProt P15313)	-0.044	0.014	0.027	-0.036	0.013	-0.02	0.006	-0.033	0.001	0.019
ATP13A1 (UniProt Q9HD20)	0.02	-0.09	-0.153	0.024	-0.026	0.02	-0.054	-0.04	0.033	0.015
CCNK isoform 4 (UniProt O75909)	-0.018	-0.022	-0.012	-0.016	-0.062	-0.039	-0.001	0.01	0.002	-0.021
ATG10 (UniProt Q9H0Y0)	0.062	0.043	-0.011	-0.012	-0.01	0.035	0.086	-0.004	-0.004	0.022
CEP76 (UniProt Q8TAP6)	0.005	-0.033	0.012	0.053	-0.072	-0.003	0.052	-0.002	0	0.056
CDKN1B (UniProt P46527)	-0.079	-0.067	0.011	0.012	0.026	-0.038	0.03	0.045	0.003	-0.086
BNIP1 (UniProt Q12981)	-0.028	0.05	-0.048	-0.011	-0.026	0.071	-0.009	0.002	0.018	-0.004

Reference: the supplement of paper PMC10849652
